Measurements from the supplement of paper PMC6555819.

Test system: VDR:RXRa (NR concentration 270 nM, RXRa partner concentration 90 nM)
Experiment: PBM binding z-score (relative to random genomic background probes); higher = stronger binding; sequences stand for … in GC…GCGATTGACAGCGTAGAATGAAGG
Method: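 Protein-binding microarray (Agilent 4x180K custom design, double-stranded 60-nt probes: 5' GC cap, 34-nt variable region, 24-nt constant primer region; full probe sequence given). Purified or IVT nuclear receptor:RXRα heterodimers (3:1 NR:RXRα, mostly 270:90 nM) or homodimers were incubated for 1 h in PBS with 2% milk and no ligand, then detected with Alexa488 antibodies. Fluorescence from o1-orientation probes (~5 replicates averaged) was converted to z-scores against 500 random hg19 background probes. Variable regions are seed direct-repeat (DR0–DR5) sites, all their single-nucleotide variants and half-site ablations.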

Sequence | PBM binding z-score
CGAACTAGGTCAGCACAGGACAGTGAAGGATGAT | 0.981
CATACAGGGTCAGCTAGGCCTGAGTAGGGACGGC | 2.61
GGAACGAGGGCATTCGAGTTGATAGAATGGCGAT | 3.62
GCTAGCAGGCCATTTGGGTCTCTCAATGACGGGC | -0.594
CCAGACAGGTGAGAAGGTCACTCAGCCTCGATTA | 2.66
GCTATTAGTTGAAAGGGCTACCGAATGATTCTCG | -0.406
CATACAGGGTCAGCTAGGCCCGAGTAGGGACGGC | 2.63
CAATCTAGGTCACCGGAAGGTCAAAGTCCGCATG | 6.01
ACATACAGGTGATGAAGGTAACTCAGGCTATCAT | 0.555
GCTAGCAGGGCATTTGGGTCACTCAATGACGGGC | 2.15
CCTCGGAGGACAAAAGGAGGTCAGAGCTGCCAGA | 1.97
TCTCGGAGGCCACGAAAGGTCAGAGCTCGACATC | 3.62
AATACAGGGTCATCGTAGGCCAGGGTACGCACAG | 5.25
TCTAGTTGGTCAAAGGTCACACATTCGAAATGCG | 5.09
CCTTACGAGTCACTGACAGGTTATAGCATTTGGA | 1.06
TCTAGTAGGTTACCAATGGGGCATTCAGCTTTCT | 0.81
GCTTGTAGATCAAAGTTAAGAAAGACTAAGCTAA | -0.483
CCTTACGGGTCAAGGTTATAGCACGGGTGGTACG | 3.41
GCTAGTTGGTCAGTAAAAGGTTACACACCGGTCG | 0.877
GATACAGGGTCAGCTCGAGGCCAGAGTATGGAAA | 3.61

Sequence | PBM binding z-score
TCTGCTAGCTCAGTTGGTCAGCTAACGAGCTGCC | -0.839
TCATATAGGTAAATGATAGGTGAAAGTCCGATCT | 1.15
CCTACTGGGCCAAAAGTCATTGATTCCAATGCTC | -0.0662
GCTTGTAGATCAACGTTAAGAAAGACTAAGCTAA | -0.456
TGAATGAGGTTAAAGTTCAGGGAACGTGGCGTCG | 4.37
GATACAGGGTCAGGTAGAGGCCAGAGTATGGAAA | 3.35
TCTTGTAGATCAACAGCAGGTTAAGAAAGATCGA | 0.341
GATACAGGGTCAAGGCAAGAGTACGCGTATTGAT | 4.62
TCTATTAGATGATTAGGGCAACCGAAACAGCGGA | 0.44
CGTCCAAGGTCAAGGCCAGTGAAAGAGACTCGAA | 3.69
GCGACTGGGGCAAAGCAGGTTACCATCAGGTTGG | -0.194
ACAGACAGGTGAGTGAAGGTAATTCAGCTGGACG | -0.394
TCTGCTAGGTCAACAATGGTCAGCTAATCTGCTA | 1.84
CCAGACAGGTGAATGGTAACTCAGTCTGGTACGC | -0.231
TATACAGGGTCAAAGGCCAGAGAACGAATGTCGA | 4.77
GCGGCTGGGGCATCAGCAGGTTACCATAACTTAA | -0.259
TCTAGTTGGTCACGCAGGTCACACACGACGGGTA | 4.01
CTACCAAGGTGAACAAGGTCCTTGATTACTATTC | 3.56
TCTCGGAGGACACGAAAGGTCCGAGCTCGACATC | -0.242
GCTAGCATGCCATTTGGGTCACTCAATGACGGGC | 0.372
